Source: PubChem BioAssay

Test system: XIP peptide (Xip251-270) binding
Test: small-molecule binders of XIP peptide, primary screen, biochemical, small-molecule microarray, fluorescence 635/667 nm, 0.1 µg/mL protein (AID 1182)
Conditions: fluorescent protein binding, 635 nm, higher = more signal, called active from +8 up or from −8 down

Composite z-score, inactive:
Cc1ccc(S[C@]2(C(=O)O)CC(=O)N(Cc3ccccc3)[C@@H]2c2ccc(CO)cc2I)cc1 0.233, COC(=O)[C@@H]1CCCN1C(=O)[C@@H](C)CO 0.446, CN1C(=O)C2C=CC(C(O)c3ccc(Br)cc3)N(N(c3ccccc3)c3ccccc3)C2C1=O (stereo not given) 0.654, C[C@H](c1ccccc1)N1C(=O)[C@H]2[C@H]3[C@H](O)[C@H](O)CC(=O)[C@@H]3CC[C@H]2C1=O 0.0518, CC(=O)OC[C@H]1O[C@@H](ON=C(C)CCN2CCc3nc(-c4ccccc4)c(-c4ccccc4)cc3C2)[C@H](OC(C)=O)[C@@H](OC(C)=O)[C@@H]1OC(C)=O 0.0113, CCc1cc2c(nc1CC)CCN(CCC(C)=NOC(C)CN1CCCc3nc(C)c(C)cc31)C2 (stereo not given) 1.36, COC(=O)CC=C[C@@H](C)[C@@H](C=NO[C@H](C)c1cn([C@@H]2COC[C@H]2O)nn1)OC -0.107, CO[C@H]1COC(=O)CC=C[C@H](C)[C@@H](NS(=O)(=O)c2ccc(C)cc2)COC(=O)CC=C[C@@H]1C -0.116, COc1ccc(O[C@H]2C=C[C@@H](c3ccccc3)O[C@@H]2COC(=O)CCC(C)=NO[C@H](C)c2cn([C@@H]3COC[C@H]3O)nn2)cc1 0.0628, CO[C@H]1COC(=O)[C@@H]2CCCN2C(=O)CC=C[C@@H](C)[C@H](OC)COC(=O)CC=C[C@@H]1C 0.371, C#CCCCON=C1C[C@@H](O)[C@@H](O)[C@@H]2[C@@H]3C(=O)N(Cc4ccccc4)C(=O)[C@@H]3CC[C@H]12 0.136, COC(=O)CC=C[C@@H](C)[C@H](OC)c1ccccc1Br -0.575, C[C@@H](c1ccccc1)N1C(=O)[C@H]2[C@H]3[C@H](O)[C@H](O)CC(=NOC[C@@H](O)COCc4ccco4)[C@@H]3CC[C@H]2C1=O -0.201, O=C1[C@H]2[C@H]3[C@H](O)[C@H](O)CC(=NOC[C@@H](O)COCc4ccco4)[C@H]3CC[C@H]2C(=O)N1C1CCCCC1 -0.26, CC[C@@H](c1ccccc1)n1c(=O)n2n(c1=O)[C@H]1[C@H](O)[C@@H]3O[C@@H]3C(=NOCC=C(C)CCC=C(C)C)[C@H]1CC2 0.17, C[C@H]1Cc2c(-c3ccccc3)nc3c(c2CO1)CN(CCOc1ccccc1)CC3 0.15, CCOC(=O)C1=CC[C@H]2C(=O)N(CC)C(=O)[C@@H]12 0.223, COC(=O)[C@@]1(Cc2ccccc2)[C@H]2c3cc(C(=O)N4CCCC4)n(Cc4ccccn4)c3C[C@H]2CN1C(=O)c1ccccc1 0.766, CC(=O)OC[C@H]1O[C@H](CCON=C(C)CCN2CCc3nc(-c4ccccc4)c(-c4ccccc4)cc3C2)C=C[C@@H]1OC(C)=O 0.583, COC(=O)C1=C(C)[C@@H](O)[C@@H](C)[C@H](c2c(OC)c(OC)c(C)c(OC)c2OC)O1 -0.252, CC(=O)O[C@H]1C2=C(C(=O)[C@@H]3O[C@@H]31)[C@H]1C(C)O[C@@H]2[C@@]23C(=O)[C@@H]4O[C@@H]4[C@@H](O)C2=CO[C@H](C)[C@@H]13 (stereo not given in full) -0.179, CC(=O)OC[C@H]1O[C@H](C#CCCCc2ccccc2)C=C[C@@H]1OC(C)=O 1.05, C[C@@H](c1ccccc1)N1C(=O)[C@H]2[C@H]3[C@H](O)C=CC(=O)[C@@H]3CC[C@H]2C1=O 0.146, CC(CCN1CCc2nc(-c3ccccc3)c(-c3ccccc3)cc2C1)=NOC[C@@H](C)[C@H](OCc1ccccc1)C(C)C 2.56, CO[C@@H]1COC(=O)CC=C[C@@H](C)COC(=O)[C@H](COCc2ccccc2)NC(=O)CC=C[C@H]1C 0.0912, CCN1C(=O)[C@H]2[C@H]3[C@H](O)[C@H](O)CC(=NOCc4ccccc4)[C@@H]3CC[C@H]2C1=O -0.161, COC(=O)[C@@H]1CC[C@H](C)[C@@H](c2ccc(C)cc2)N1C(=O)c1ccc(C=NOC[C@@H](O)COCc2ccco2)cc1 -0.484, COc1ccc(O[C@@H]2[C@H](O)CO[C@H]2C=CC#Cc2ccccc2)cc1 -0.0908, CC[C@@H](c1ccccc1)n1c(=O)n2n(c1=O)[C@H]1[C@H](O)[C@@H]3O[C@@H]3C(=NOCC(C)C)[C@H]1CC2 -0.242, COC(=O)[C@H](C)NC(=O)CCC1CC(OC(=O)NCc2cccc3ccccc23)CC2(CCCC(COC(=O)NCCc3ccc(Cl)cc3)O2)O1 (stereo not given in full) -0.0057, CCCCCCc1nc(CCCc2cc3c(c(CCCCCC)n2)[Si](C(C)C)(C(C)C)O[C@H]3c2ccccc2)cc2c1[Si](C(C)C)(C(C)C)O[C@H]2c1ccccc1 0.285, CC(=O)OC[C@H]1O[C@@H](ON=C[C@@H](C)[C@H](OCc2ccccc2)C(C)C)[C@H](OC(C)=O)[C@@H](OC(C)=O)[C@@H]1OC(C)=O -0.182, CC(C)CON=C1C[C@@H](O)[C@@H](O)[C@@H]2[C@@H]3C(=O)N([C@@H](C)c4ccccc4)C(=O)[C@@H]3CC[C@H]12 -0.0093, C#CCCCON=C1C[C@@H](O)[C@@H](O)[C@@H]2[C@@H]3C(=O)N(CCC(=O)OCC)C(=O)[C@@H]3CC[C@@H]12 -0.349, O=C1CCCC=C1C(O)CCOCc1ccccc1 (stereo not given) -0.294
